SW480 rerep: DNA re-replication induction in SW480 cells. SW480 DNA re-replication, Hoechst DNA content imaging, 48 h. hit rate 1.8% among 340,000. Potency, µM (doses to about 46.1 µM), for inactives: at the highest dose re-replication activation, actives largely listed as activators; note: potency is the fitted concentration of half-maximal effect; % of control where 0% means no effect; nearly all actives have a fitted effect of over 55% in size
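Per well, 250 cells were exposed to pinned compound for 48 hr. Nuclear DNA was visualised with Hoechst (40 min, 37 C) and total object intensity recorded by fluorescence scanning.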
Vif-A3F inh: Vif-A3F binding inhibition. Potency, µM (top dose mostly 46.1 µM), inactives show top-dose activity, negative = active. hit rate 0.2% among 390,000. AID 602313. HeLa A3F-eYFP + Vif (tagged APOBEC3F with the HIV-1 protein that degrades it), YFP fluorescence increase; note: potency is the fitted concentration of half-maximal effect; % of control where 0% means no effect; nearly all actives have a fitted effect of over 65% in size
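HeLa cells stably expressing Vif plus C-terminally eYFP-tagged A3F were seeded, incubated overnight at 37 deg C, dosed with compound, incubated overnight again at 37 deg C. Yellow fluorescence (Ex 488/Em 500-530) reported blocked Vif-mediated A3F-eYFP degradation.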
IL-1B inflam inh: inflammasome signaling inhibition, IL-1 beta readout | THP-1 LPS/ATP IL-1B secretion, AlphaLISA, 16 h; hits give low values | activity change, % at 57.5 µM | hit rate 4.7% among 360,000; in the data active = activity change below about -50%; inconclusive = mostly about -30% to -49%; note: % is set by controls: 0 for no effect and ±100 for the full control effect
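THP-1 cells pretreated 1 hr with compounds (up to 57.5 uM final), then stimulated with LPS (250 ng/mL final) plus ATP (1.25 mM final); secreted IL-1B measured by AlphaLISA after 16 hr, decreased signal indicating inhibition.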
MCF10A rereplic: inducers of DNA re-replication in MCF 10A breast cells. hit rate 2.9% among 350,000. Potency, µM (doses to about 46.1 µM), for the others: top-dose activity, positive = re-replication, hits mostly activators. MCF 10A DNA re-replication, Hoechst nuclear intensity, 48 h; note: potency is the fitted concentration of half-maximal effect; % of control where 0% means no effect; nearly all actives have a fitted effect of over 50% in size
Vif-APOBEC3G blk: inhibitors of Vif-APOBEC3G interaction | Potency, µM (doses to about 46.1 µM), for inactives: at the highest dose activity, negative = active, most hits filed as inhibitors | HeLa A3G-eYFP + Vif (tagged APOBEC3G with the HIV-1 protein that degrades it), YFP fluorescence, overnight | hit rate 0.076% among 410,000; note: potency is the fitted concentration of half-maximal effect; % is set by controls: 0 for no effect and ±100 for the full control effect; nearly all actives have a fitted effect of over 60% in size
Target sequence (Q9HC16 whole entry, looked up): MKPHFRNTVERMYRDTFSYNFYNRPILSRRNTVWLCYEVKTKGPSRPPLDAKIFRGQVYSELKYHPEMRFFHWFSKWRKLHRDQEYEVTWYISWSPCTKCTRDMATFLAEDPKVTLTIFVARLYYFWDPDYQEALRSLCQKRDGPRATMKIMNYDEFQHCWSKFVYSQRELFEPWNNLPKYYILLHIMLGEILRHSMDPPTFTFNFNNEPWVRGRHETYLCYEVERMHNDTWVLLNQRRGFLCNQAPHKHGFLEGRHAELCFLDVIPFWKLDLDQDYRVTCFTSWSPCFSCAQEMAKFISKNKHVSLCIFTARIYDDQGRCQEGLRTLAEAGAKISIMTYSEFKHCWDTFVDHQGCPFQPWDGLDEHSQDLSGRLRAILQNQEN
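HeLa cells stably expressing Vif and C-terminally eYFP-tagged A3G, seeded overnight at 37 deg C, then exposed to compound by pintool overnight at 37 deg C. Rise in yellow fluorescence (Ex 488/Em 500-530, Acumen) marks blocked Vif-driven A3G degradation.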
Giardia killer: kills Giardia lamblia; Giardia lamblia trophozoite viability; activity change, % at 7.66 µM, hits read low; hit rate 0.15% among 340,000; AID 540267; in the data active = activity change below about -80%; inconclusive = between about -30% and that limit;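 note: parasites exposed to compound for two days anaerobically before the ATP read; % is set by controls: 0 for no effect and ±100 for the full control effect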
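Trophozoite viability was measured as ATP-dependent luminescence, read 15-30 min after reagent addition. Before that, parasites at 100 cells/well were exposed to compounds for 48 h, anaerobically, at 37 deg C.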
An asterisk follows results filed as active; i = inactive; u = inconclusive; x = not tested or not shown; [ ] = dose if it differs, or a comment. Sampled rows, rich in hits. Any-hit rate of the full collection: about 6.9%. Unless noted, calls come from the whole dose curve; as a rule, active = well fitted curve in the direction sought with a large enough effect; inconclusive = small, poorly fitted or top-dose-only effect, or another doubt; inactive = no such curve, though single readings can be large; an effect the other way counts as inactive or inconclusive.

SMILES	SW480 rerep	Vif-A3F inh	IL-1B inflam inh	MCF10A rereplic	Vif-APOBEC3G blk	Giardia killer
Cc1nccn1CC(O)Cn1c2ccccc2c2ccccc21 (centres undefined)	-11.2%	x	-52.9*	20.6µM*	-1.2%	11.9
O=C(Nc1ccncc1)c1ccc(Cl)c(S(=O)(=O)N2CCCCC2)c1	-19.5%	3.5%	-11.2	13µM*	5.8%	-2.9
CN(C)c1ccc(/C=C/c2ccnc3c([N+](=O)[O-])cccc23)cc1	x	x	x	x	-11.5%	x
Cc1ccc(C(OCC(C)(C)C[N+](C)(C)C)c2ccccc2)cc1 (centres undefined)	-5.5%	-0.8%	-52.0*	7.4%	8.8%	14.6
COC(=O)COc1cccc(NS(=O)(=O)c2cccc([N+](=O)[O-])c2)c1	1.0%	-16.5%	-194.2*	u	0.7%	0.9
COc1ccc(C2=NC(c3ccccc3)CO2)cc1 (centres undefined)	6.2%	x	x	3.0%	x	x
O=C1/C(=C/c2cccnc2)CCC/C1=C\c1cccnc1	1.3µM*	4.7%	-106.8*	1.16µM*	u	u
CCCCn1nc(NC(=O)CC(C)C)c2cc3cc(OC)ccc3nc21	11.6µM*	0.3%	43.9	14.6µM*	0.8%	14.3
CCN1C(=O)c2cccc3c(S(=O)(=O)NCc4ccccc4)ccc1c23	u	-15.1%	-26.2	16.4µM*	0.2%	2.3
CC(C)(C)CC(C)(C)NCC(O)COc1ccc2c(c1)CCC2 (centres undefined)	u	-19.5%	-75.1*	u	-10.2%	-12.7
COc1cc(CNCCN2CCOCC2)ccc1OCc1ccc(Cl)cc1	u	-3.8%	u	u	1.0%	15.8
Cc1nn(C)c(Nc2ccc(Br)cc2)c1Br	-3.9%	4.8%	-54.6*	9.1%	-6.3%	-13.2
O=C(Nc1cccc(Cl)c1)c1cc(S(=O)(=O)N2CCCc3ccccc32)ccc1F	x	4.5%	x	x	0.3%	x
COc1ccc(-c2nnc(SCC(=O)c3cc(C)n(Cc4cccs4)c3C)o2)cc1	-3.1%	-13.3%	-3.1	u	-0.7%	9.8
O=C(CNC(=O)Cc1ccccc1)NCC(=O)N1CCN(C(c2ccccc2)c2ccccc2)CC1	-14.2%	0.1%	3.0	-0.5%	-1.1%	-13.9
Cc1ccc(NC(=O)Cn2cc3c(n2)CCCCC3)cc1	x	-4.4%	x	x	3.5%	x
CCC(=O)N1CCCc2cc(S(=O)(=O)N3CCC(C(=O)Nc4ccc(C#N)cc4)CC3)ccc21	x	1.1%	x	x	-2.0%	x
COc1ccc(-c2nc(CSCC(=O)N3CCN(c4ccc(F)cc4)CC3)c(C)o2)cc1	x	4.4%	x	x	3.5%	x
COc1ccc(N2CCN(C(=O)C(C)n3nc(C)c4sc5ccccc5c4c3=O)CC2)cc1 (centres undefined)	x	0.3%	x	x	5.0%	x
O=C(NCCCn1ccnc1)c1nn2c(C(F)(F)F)cc(-c3ccc(Br)cc3)nc2c1Cl	-484.2%	u	-52.0*	u	2.7%	49.5
CC(=O)c1c(CSc2ccccc2)oc2ccc(O)c(CN(C)C)c12	13µM*	9.0%	-85.1*	u	4.4%	-3.0
CCN(CC)c1ccc2c(c1)oc(=O)c1c(Cl)cc(=O)oc12	9.2µM*	25.1µM*	-126.4*	u	u	u
COc1ccc(COc2cccnc2N)cc1	-8.7%	8.7%	-0.9	2.8%	-0.6%	-12.8
CN1C(=O)CC2(C=CC(=O)C=C2OC(=O)c2ccccc2)c2ccccc21 (centres undefined)	x	x	x	x	-4.6%	51.1
O=C(Cc1cccs1)Nc1nc(-c2ccc(F)cc2F)cs1	u	-3.7%	-69.5*	u	0.8%	10.0
SMILES	SW480 rerep	Vif-A3F inh	IL-1B inflam inh	MCF10A rereplic	Vif-APOBEC3G blk	Giardia killer
CCOC(=O)C1CCN(S(=O)(=O)c2cc(-c3onc(C)c3C)ccc2OC)CC1	x	-4.6%	x	x	-26.0%	x
CSc1cccc(NC(=S)N2CCCN(Cc3ccc(F)cc3)C2)c1	u	-5.2%	-52.5*	8.7%	-6.3%	-3.4
COCC1CCCN(Cc2cn(-c3ccccc3F)nc2-c2cc(C)sc2C)C1 (centres undefined)	-0.5%	-16.7%	0.0	1.3%	6.4%	10.5
O=C(CSc1ccccn1)c1ccc(F)cc1	-7.4%	-5.6%	-12.7	7.0%	-1.4%	-3.1
Cn1c(=O)c2c(nc(NCC3CCCC(CN)C3)n2Cc2ccc(Cl)cc2Cl)n(C)c1=O (centres undefined)	4.11µM*	u	12.9	u	-2.4%	-7.0
Cc1ccc(C)c(Cn2c(-c3cccs3)nc3ccccc32)c1	x	-15.1%	x	x	-13.4%	x
CC(C)[C@H](NC(=O)C1CCCC1)c1nc2ccccc2[nH]1	u	-3.5%	-19.7	9.2µM*	-19.5%	-17.2
O=C(N/N=C/C=C/c1ccccc1)c1cc(C2CC2)[nH]n1	-5.9%	-14.6%	-54.1*	-7.0%	1.5%	4.7
Cc1ccccc1NC(=O)CN1C(=O)S/C(=C\c2ccc(-c3cccc(C(=O)O)c3C)o2)C1=O	15.0%	5.2%	-3.4	3.9%	-6.6%	33.1
CCOc1ccc2nc(NCCNC(=S)NCCCN(C)C)c(C#N)cc2c1	16.4µM*	2.2%	x	11.6µM*	2.6%	-8.5
CC(C)Sc1ncc(Cl)c(C(=O)Nc2nc3ccc(S(C)(=O)=O)cc3s2)n1	x	0.5%	x	x	3.3%	x
COc1ccc(-c2[nH]nc3nc(-c4cc(Br)ccc4OC)cc(C(=O)O)c23)cc1	x	-6.7%	x	x	1.7%	x
NC(=O)c1c(NC(=O)c2nc(SCc3ccccc3F)ncc2Cl)sc2c1CCCC2	x	-4.2%	x	x	1.1%	x
O=C(N/N=C/c1ccc([N+](=O)[O-])o1)c1cc(-c2cccc(Br)c2)nc2ccccc12	15.1%[9.22 µM]	u	-65.9*	28.6%	u	-85.9*
CNc1c(Br)cc(/C=C2\C=Cc3ccccc32)cc1Br	x	x	x	x	-4.5%	x
CCCCc1c(-c2ccccc2OC)ncn1CCc1ccccc1OC	x	x	-100.1*	x	x	x
Cc1nc2scc(-c3cccs3)c2c(=O)[nH]1	-5.0%	-1.0%	-14.1	-6.8%	0.5%	-12.2
Cc1cccc(NC(=O)C2CCN(S(=O)(=O)c3c(C)nn(C)c3C)CC2)n1	-0.5%	-7.7%	33.9	0.0%	1.3%	15.9

Assay outcomes deposited in PubChem by National Center for Advancing Translational Sciences (NCATS).
